Screens: PubChem BioAssay, National Center for Advancing Translational Sciences (NCATS)
This is a sample that favours compounds with a hit; in the whole collection about 4.6% have one here.
PNC inhibitor – inhibitors of perinucleolar compartment assembly; activity change (PNC), negative = inhibition, % at 10 µM; hit rate 3.1% among 140,000; PC3M PTB-GFP, PNC prevalence imaging, 16 h; hits give low values;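 active = readout at or below -70, meaning at least 70% loss of cells showing the perinucleolar compartment, a nuclear body marking cancer cells; inconclusive = readout between -30 and a set limit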
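PC3M cells stably expressing PTB-GFP, 750–1000 cells/well, treated 16 h at 37 °C with compound (23 nl of library stock), in duplicate. After paraformaldehyde fixation and Hoechst stain, imaged at 20x; PNC prevalence scored by image analysis.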
Tau fibril ThT – inhibitors of human tau fibril formation, thioflavin T binding. P10636. recombinant tau K18 P301L, heparin-induced fibrillization, ThT fluorescence. Potency, µM (top dose mostly 57.4 µM), usual class: inhibitors. hit rate 2.1% among 270,000; also: nearly all actives have a fitted effect of over 55% in size
Target sequence (P10636 561-689 P618L limits assumed): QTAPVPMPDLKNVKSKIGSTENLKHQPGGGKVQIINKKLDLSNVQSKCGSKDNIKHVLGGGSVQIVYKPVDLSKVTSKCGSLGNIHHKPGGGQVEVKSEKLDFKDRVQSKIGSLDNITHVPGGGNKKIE
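In this qHTS, human K18 P301L tau is incubated with compound and heparin for 6 hr at 37 C, and Thioflavin T fluorescence then reports fibril load.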
TRb-SRC2 inh – disrupts binding of human TR beta to SRC2; hit rate 0.065% among 280,000; TRbeta-SRC2 peptide binding, fluorescence polarization; receptor liganded with 1 µM T3; Potency, µM (top dose mostly 106 µM), hits mostly inhibitors; also: nearly all actives have a fitted effect of over 50% in size
Target sequence (P10828 whole entry, looked up): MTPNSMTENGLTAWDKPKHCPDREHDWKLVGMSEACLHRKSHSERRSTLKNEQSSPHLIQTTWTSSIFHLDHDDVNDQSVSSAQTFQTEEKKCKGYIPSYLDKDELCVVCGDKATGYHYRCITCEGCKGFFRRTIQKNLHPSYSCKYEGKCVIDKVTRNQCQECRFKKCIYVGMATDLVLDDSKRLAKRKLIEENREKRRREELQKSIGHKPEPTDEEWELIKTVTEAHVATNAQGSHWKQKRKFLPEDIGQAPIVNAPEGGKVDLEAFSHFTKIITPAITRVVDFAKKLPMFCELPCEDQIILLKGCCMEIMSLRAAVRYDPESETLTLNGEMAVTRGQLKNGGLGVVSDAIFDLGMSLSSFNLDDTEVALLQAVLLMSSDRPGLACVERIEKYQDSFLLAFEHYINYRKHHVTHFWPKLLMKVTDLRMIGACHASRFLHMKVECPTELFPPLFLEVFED
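Binding of a 20-amino-acid Texas Red SRC2 peptide (20 nM) to TRb ligand-binding domain (0.6 uM) with agonist T3 at 1 uM was followed by fluorescence polarization after a 5 hr room-temperature incubation.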
Tau fluor cs – counter-screen for tau fibril formation inhibitors; tau K18 P301L (four-repeat tau fragment) Alexa594 fluorescence, heparin fibrillization; AID 1463; hit rate 0.93% among 280,000; Potency, µM (highest dose often 57.7 µM); also: nearly all actives have a fitted effect of over 55% in size
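Human K18 P301L tau (15 uM unlabeled plus 0.24 uM Alexa 594-labeled, final) in 100 mM sodium acetate pH 7 was mixed with compound and 20 uM heparin and incubated 6 hr at 37 C.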
TR SRC2 fluor cs – counter-screen for TRb-SRC2 inhibitors: fluorescence interference; Potency, µM (series often up to 106 µM); AID 1479; TRb/SRC2 Texas Red total fluorescence interference; hit rate 0.29% among 280,000; active = well fitted curve in either direction with a large enough effect; inconclusive = small, poorly fitted or top-dose-only effect
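Human TRb ligand-binding domain at 0.6 uM with 20 nM Texas Red SRC2 peptide in Tris buffer containing 1 uM T3 and 5% DMSO, incubated with compound 5 h at ambient temperature. Total fluorescence (555/632 nm) calculated as parallel + 2 × perpendicular.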
Tau fibril FP – tau fibrillization inhibition (FP). hit rate 0.39% among 280,000. Potency, µM (titrated, usually from 57.7 µM), most hits filed as inhibitors. P10636. K18 P301L tau heparin fibrillization, Alexa594 FP, 6 h. AID 1468; also: nearly all actives have a fitted effect of over 55% in size
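K18 P301L tau (15 uM unlabeled/0.24 uM Alexa 594-labeled, final) + compound + heparin 20 uM final; 100 mM NaOAc pH 7; 6 hr 37 C; ThT 30 uM final added, 1 hr RT; FP ex 555/em 632 nm.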
Of the large screens only hits and unclear results are named; the others gave an inactive call; [ ] = dose if it differs, or a comment. Unless noted, calls follow the shape of the dose curve; as a rule, active = well fitted curve in the direction sought with a large enough effect; inconclusive = small, poorly fitted or top-dose-only effect, or another doubt; inactive = no such curve, though single readings can be large; an effect the other way counts as inactive or inconclusive.

CCOc1ccc2[nH]c(=O)c(C(c3nnnn3Cc3ccco3)N3CCN(C)CC3)cc2c1 (stereo not given)	Tau fibril ThT 14.1µM, TRb-SRC2 inh inconclusive, Tau fibril FP inconclusive (no result: PNC inhibitor)
CC(C)N1C(=O)/C(=C\c2nc3ccccc3c(=O)[nH]2)c2ccccc21	Tau fibril ThT 28µM, Tau fluor cs inconclusive
C=CCc1c(OC(C)=O)c2ccccc2n(C)c1=O	PNC inhibitor -106
O=C(Cn1cccc1C(=O)c1ccccc1)NCc1ccco1	none
COc1ccc(-c2noc(CN(C)S(=O)(=O)c3c(C)cc(C)cc3C)n2)cc1OC	none (no result: PNC inhibitor)
CC(C)(C)NC(=O)C(c1ccsc1)N(CCc1ccccc1)C(=O)Cn1nnc2ccccc21 (stereo not given)	PNC inhibitor -89
COc1ccc(N(CC(=O)N2CCN(c3cccc(OC)c3)CC2)S(=O)(=O)c2c(C)noc2C)cc1	none (no result: PNC inhibitor)
Cc1ccc(NC(=O)Cc2coc3ccc(C(C)C)cc23)cc1Cl	Tau fluor cs inconclusive, TR SRC2 fluor cs 0.16µM[quencher], Tau fibril FP inconclusive (no result: PNC inhibitor)
O=C(Nc1nc(-c2ccccc2)cs1)c1cccc([N+](=O)[O-])c1	Tau fibril ThT inconclusive, Tau fluor cs 16µM[quencher]
CCCc1c(C)c2cccc(C)c2[nH]c1=O	none
O=C1/C(=C/C=C/c2ccco2)SC(=S)N1NS(=O)(=O)c1ccccc1	Tau fluor cs inconclusive, Tau fibril FP 16µM (no result: PNC inhibitor, Tau fibril ThT)
CCOc1cc(/C=C(/C#N)C(=O)Nc2ccc(O)cc2)cc(Br)c1O	PNC inhibitor inconclusive, Tau fibril ThT 8.9µM, Tau fluor cs inconclusive
Fc1ccc(C(c2nnnn2C2CCCC2)N2CCc3ccccc32)cc1 (stereo not given)	Tau fibril ThT inconclusive, Tau fluor cs inconclusive
CCCCC(c1nnnn1CCOC)N1CCN(CC)CC1 (stereo not given)	PNC inhibitor -100
COc1ccccc1CNc1nc(-c2ccc(N(C)C)cc2)nc2ccccc12	Tau fibril ThT 16µM, Tau fluor cs 11µM[quencher], Tau fibril FP inconclusive (no result: PNC inhibitor)
CCOc1ccccc1CNC(=O)CCc1c(C)nn(-c2ccc(N3CCOCC3)nn2)c1C	none (no result: PNC inhibitor)
N#Cc1c(Nc2ccc(Cl)cc2)s[nH]c1=O	Tau fibril FP 20µM (no result: PNC inhibitor, Tau fibril ThT)
COCCn1c(=O)[nH]c2cc(C(=O)NC3CCCCCC3)ccc2c1=O	none
O=C(/C=C/c1ccccc1)c1cccs1	Tau fibril ThT inconclusive (no result: PNC inhibitor)
CCN(c1ccc(NC(=O)COC(=O)c2cccs2)cc1)C(C)C	Tau fluor cs inconclusive
Cc1ccc(NC(=O)COc2ccccc2C(=O)Nc2ccccc2)cc1Cl	Tau fluor cs inconclusive, Tau fibril FP 4.5µM
CC(C)=CCc1c2c(c3occ(-c4ccc(O)c(O)c4)c(=O)c3c1O)C=CC(C)(C)O2	Tau fibril ThT inconclusive, Tau fluor cs 3.55µM[quencher], Tau fibril FP 25.1µM (no result: PNC inhibitor)
CCn1c(C(=O)N2CCC(C(=O)NCCCSC3CCCCC3)CC2)cc2sccc21	Tau fibril ThT inconclusive
CCN1C(=O)/C(=C\c2ccc(-c3ccc([N+](=O)[O-])cc3OC)o2)SC1=Nc1cccc(C(=O)O)c1	Tau fibril ThT 14µM, Tau fluor cs inconclusive (no result: PNC inhibitor)
COc1ccc(NS(=O)(=O)c2cccc(C(=O)N/N=C(\C)c3ccc(-n4ccnc4)cc3)c2)cc1	none
O=C(N/N=C/c1cn(-c2ccccc2)nc1-c1cc2ccccc2o1)c1ccncc1	Tau fluor cs inconclusive, Tau fibril FP inconclusive
COc1ccc2cc(C)c3nnc(SCC(=O)Nc4cc(OC)c(OC)cc4C(=O)O)n3c2c1	none (no result: PNC inhibitor)
COc1cc2c(cc1OC)-c1cc(N3CCCc4ccccc43)nc(=O)n1CC2	none
O=C(Nc1nc(-c2cccnc2)cs1)c1cccc([N+](=O)[O-])c1	none (no result: PNC inhibitor)
COC(=O)c1cc(NC(=O)c2cc(-c3ccccc3Cl)oc2C(F)(F)F)ccc1N1CCOCC1	Tau fluor cs 13µM[quencher], Tau fibril FP inconclusive (no result: PNC inhibitor, Tau fibril ThT)
Cc1ccc(CNC(=O)c2cc3sc(Cl)cc3n2C)cc1	none (no result: PNC inhibitor)
CN(C)/N=C/c1c(O)ccc2ccccc12	Tau fibril ThT inconclusive, Tau fluor cs inconclusive
C/C(=N\Nc1nc2c(s1)CCCC2)c1ccccc1	Tau fibril ThT 14µM, Tau fluor cs inconclusive
CC[C@H](C)[C@@H]1NC(=O)c2cc([N+](=O)[O-])cc(I)c2NCC[C@@H](C(N)=O)NC(=O)[C@H](CCCN=C(N)N)NC1=O	none
COc1ccc(-c2nn(-c3ccccc3)cc2C2CC(c3cccs3)=NN2C(=O)CCC(=O)O)cc1 (stereo not given)	none (no result: PNC inhibitor, Tau fibril ThT)
CC(=O)c1cc(F)c(N2CCN(C(=O)COc3ccc(F)cc3)CC2)cc1C	PNC inhibitor -100.0
N#C/C(=C\c1ccc(-c2cc(Cl)ccc2Cl)o1)C(=O)Nc1ccccc1C(=O)O	Tau fibril ThT 7.1µM (no result: PNC inhibitor)
O=C1CN(C(=O)/C=C/c2ccccc2F)c2ccccc2N1	none (no result: PNC inhibitor)
CC1=C/C(=C\c2ccc3c(c2)OCO3)C(=O)S1	PNC inhibitor -85, Tau fibril ThT 6.3µM
CCCCc1ccc(NC(=S)Nc2ccc(Nc3ccc(OC)cc3)cc2)cc1	Tau fibril ThT 8.9µM, Tau fluor cs 7.9µM[quencher], Tau fibril FP inconclusive
O=C(CCc1ccccc1)OCC(=O)c1cccc([N+](=O)[O-])c1	none (no result: PNC inhibitor)
Cc1cccc(C2=NN(c3ccccc3)[C@H](CO)[C@H]2c2ccc(Cl)cc2)c1	Tau fibril ThT inconclusive, Tau fluor cs 11µM[quencher], Tau fibril FP inconclusive (no result: PNC inhibitor)
C=CCSc1nc2c(cc1C#N)CCC2	none
Cc1ccc2c(c1[N+](=O)[O-])C(=O)c1ccccc1C2=O	none (no result: PNC inhibitor, Tau fibril ThT, Tau fluor cs, Tau fibril FP)
COC(=O)C1Cc2c([nH]c3ccccc23)C(C)N1 (stereo not given)	PNC inhibitor -91
COc1ccc(-c2nc(N/N=C(\C)c3ccc(O)cc3)c3ccccc3n2)cc1	Tau fibril ThT inconclusive, Tau fluor cs 20µM[quencher] (no result: PNC inhibitor)
CC(C)=CCCC1(C)C=Cc2c(c(C)cc3c2[nH]c2cc(O)ccc23)O1 (stereo not given)	Tau fibril ThT 28µM, Tau fluor cs 5µM[quencher], Tau fibril FP inconclusive (no result: PNC inhibitor)
CN(C)c1ccc(C(=O)/C=C/c2ccc(Br)cc2)cc1	PNC inhibitor inconclusive, Tau fibril ThT inconclusive
Cc1ccc(S(=O)(=O)/N=C2\C(=O)c3ccccc3C([O-])=C2n2cc[n+](CCC(C)C)c2)cc1	PNC inhibitor inconclusive, Tau fibril ThT inconclusive
Cc1ccc(C)c(CSc2nc3ccncc3n2CC(=O)Nc2ccc(C)c(C)c2)c1	PNC inhibitor inconclusive, Tau fluor cs inconclusive
COC(=O)c1cccc(NC(=O)c2cccnc2)c1	none
CCCC(=O)NC(=S)Nc1ccccc1C(=O)OC	PNC inhibitor -108
CCOc1ccc2nc(/N=C/c3c(C)[nH]n(-c4ccccc4)c3=O)sc2c1	Tau fibril ThT 14µM, Tau fluor cs inconclusive, Tau fibril FP inconclusive
C/C=C/c1ccc(OCCCN2C(=O)NC(C)(C)C2=O)c(OC)c1	PNC inhibitor -125.3
CCc1ccc(C2(O)CC(C(F)(F)F)=NN2C(=O)Cc2ccc([N+](=O)[O-])cc2)cc1 (stereo not given)	none
